Test results reported in article PMC9838217, “Structure of SALL4 zinc finger domain reveals link between AT-rich DNA binding and Okihiro syndrome”.
Numbering of substitutions follows the chain as printed.

Experiments:
Experiment in all cases: HT-SELEX; high values mean tight binding
Details in all cases: protein: recombinant; vector His6-GST; dsDNA, one strand shown
[1] = biological target: T1, SALL4 ZFC4 WT (HT-SELEX) (Mus musculus, UniProt Q8BX22 870-940)
T1 sequence: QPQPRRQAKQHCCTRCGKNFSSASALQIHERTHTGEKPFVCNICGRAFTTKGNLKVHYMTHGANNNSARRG
Summary of the method: (§1)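 Binding signal is defined as the fold change of each canonical k-mer's read fraction versus the initial random library. Selections used 1 µg of purified recombinant mouse SALL4 zinc finger cluster 4 (residues 870–940) with library DNA (1.5 µg first cycle, 200 ng later) in 100 µl of 10 mM Tris–HCl pH 7.5, 50 mM NaCl, poly(dI-dC) and DTT, for 10 min at room temperature, followed by Ni2+ bead capture, washing and PCR. Up to 6 such cycles were run in triplicate before MiSeq sequencing and 6-mer scanning.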

[2] = biological target: T2, SALL4 ZFC4 R900W (HT-SELEX) (Mus musculus, UniProt Q8BX22 870-940, R900W)
T2 sequence: T1 sequence with R31W
Summary of the method: as §1

[3] = biological target: T3, SALL4 ZFC4 G921D (HT-SELEX) (Mus musculus, UniProt Q8BX22 870-940, G921D)
T3 sequence: T1 sequence with G52D
Summary of the method: as §1

Sequence	binding signal [1] [fold-change vs cycle 0]	binding signal [2] [fold-change vs cycle 0]	binding signal [3] [fold-change vs cycle 0]
CATTTC	1.25 ± 0.0444	1.26 ± 0.0656	1.23 ± 0.0622
CCGTCA	0.358 ± 0.0271	0.431 ± 0.0281	0.531 ± 0.0693
AGATTG	1.29 ± 0.0269	1.41 ± 0.0315	1.38 ± 0.0773
ACCGAA	0.637 ± 0.01	0.698 ± 0.028	0.776 ± 0.0511
ATGTAA	2.3 ± 0.158	2.09 ± 0.134	1.83 ± 0.187
GACTCC	0.5 ± 0.00838	0.594 ± 0.00754	0.705 ± 0.0401
CGAGGA	0.409 ± 0.0195	0.5 ± 0.0275	0.587 ± 0.0701
AGACTC	0.806 ± 0.0153	0.928 ± 0.0387	1.01 ± 0.0334
ACATTA	2.1 ± 0.0777	2.03 ± 0.0851	1.81 ± 0.142
ACGGTG	0.355 ± 0.0186	0.414 ± 0.0142	0.528 ± 0.0554
CCTAAG	0.941 ± 0.0158	1.05 ± 0.0579	1.05 ± 0.0419
AAAACG	0.821 ± 0.0591	0.931 ± 0.0404	0.972 ± 0.016
CTTTGA	1.2 ± 0.0763	1.36 ± 0.0716	1.33 ± 0.077
CAGTCG	0.32 ± 0.0306	0.389 ± 0.0206	0.497 ± 0.0334
TGTCAA	1.12 ± 0.0378	1.266 ± 0.01	1.26 ± 0.0283
AGGCTA	0.619 ± 0.0154	0.751 ± 0.013	0.829 ± 0.0213
AACTGG	0.7531 ± 0.00684	0.889 ± 0.0264	0.904 ± 0.0346
AGGATA	1.55 ± 0.0339	1.69 ± 0.0876	1.5 ± 0.15
AATTGT	1.82 ± 0.0686	1.81 ± 0.0917	1.66 ± 0.114
AATGAG	1.36 ± 0.0386	1.5 ± 0.047	1.41 ± 0.0472
CCGTTC	0.364 ± 0.0226	0.435 ± 0.0276	0.511 ± 0.0586
GTTAGA	1.3 ± 0.0316	1.47 ± 0.0186	1.41 ± 0.0651
ATGTTG	1.2 ± 0.026	1.29 ± 0.0687	1.28 ± 0.0984

Sequence	binding signal [1] [fold-change vs cycle 0]	binding signal [2] [fold-change vs cycle 0]	binding signal [3] [fold-change vs cycle 0]
ACTGGG	0.468 ± 0.0365	0.547 ± 0.0062	0.615 ± 0.0193
TAAATA	3.77 ± 0.207	2.47 ± 0.107	2.11 ± 0.184
CGATGA	0.734 ± 0.0173	0.797 ± 0.0326	0.875 ± 0.0214
CATATC	1.68 ± 0.148	1.44 ± 0.0706	1.39 ± 0.0818
CAAGCA	0.6412 ± 0.00497	0.724 ± 0.0186	0.814 ± 0.0122
CCAGAA	0.726 ± 0.028	0.821 ± 0.0147	0.852 ± 0.0285
CTAGCA	0.695 ± 0.0294	0.782 ± 0.0282	0.86 ± 0.0269
CCAAAC	0.6318 ± 0.0044	0.729 ± 0.0202	0.813 ± 0.0511
CAGTAG	0.806 ± 0.0679	0.908 ± 0.0926	0.954 ± 0.0684
AGATCG	0.674 ± 0.0467	0.774 ± 0.0175	0.926 ± 0.0361
GAGAAA	1.28 ± 0.0744	1.39 ± 0.0816	1.29 ± 0.0905
AGATAG	1.35 ± 0.0403	1.5 ± 0.0704	1.43 ± 0.117
CAGGAC	0.423 ± 0.0322	0.487 ± 0.0192	0.578 ± 0.0205
CTTTGC	0.581 ± 0.0144	0.663 ± 0.0189	0.743 ± 0.024
GCAATA	1.12 ± 0.0362	1.04 ± 0.028	1.11 ± 0.028
CTGAAA	1.19 ± 0.0701	1.28 ± 0.0787	1.21 ± 0.0732
GATCCA	0.791 ± 0.0326	0.883 ± 0.0218	0.996 ± 0.0315
CTCCTC	0.611 ± 0.00845	0.705 ± 0.0481	0.774 ± 0.0379
GACAAC	0.673 ± 0.0124	0.798 ± 0.0444	0.89 ± 0.0263
GGTAAC	0.927 ± 0.0412	1.08 ± 0.0236	1.06 ± 0.0314
GGGTCA	0.435 ± 0.0224	0.513 ± 0.0178	0.619 ± 0.0472
ACACTG	0.743 ± 0.0572	0.877 ± 0.0574	0.908 ± 0.0148
